“And” between values parts separate entries of the source, which are not always exact repeats. Equal entries are not always repeated. Some compounds were tested as several samples or in several runs, with calls that do not always agree. The source made the active and inactive calls. The calls were made as follows: active = hit-call score of the fitted dose curve at least 0.9, where 1 is the maximum; inactive = score below 0.9.
Experiments:
[1] = read-out: Vascular cell adhesion molecule 1 (VCAM1), VCAM1 (gene 7412); assay: BSK_CASM3C_VCAM1: BioMAP Diversity Plus: CASM3C Assay for Vascular cell adhesion molecule 1 (VCAM1) Biomarker Activity (AID 2283055); conditions: primary human coronary artery smooth muscle cells; actives raise or lower the signal;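 also: VCAM-1 protein level quantified by ELISA on the cells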
[2] = read-out: Collagen III, COL3A1 (gene 1281); assay: BSK_hDFCGF_CollagenIII: BioMAP Diversity Plus: hDFCGF Assay for Collagen III Biomarker Activity (AID 2283056); conditions: primary human foreskin fibroblasts; actives raise or lower the signal
In short: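 Human foreskin fibroblast primary cultures sampled 24 h after dosing; Collagen III quantified by ELISA. Signal fitted bidirectionally against DMSO baseline.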

[3] = read-out: Epidermal growth factor receptor (EGFR), EGFR (gene 1956); assay: BSK_hDFCGF_EGFR: BioMAP Diversity Plus: hDFCGF Assay for Epidermal growth factor receptor (EGFR) Biomarker Activity (AID 2283057); conditions: primary human foreskin fibroblasts; actives raise or lower the signal
In short: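 Primary human foreskin fibroblasts were exposed to compound for 24 h, after which cell-surface EGFR was quantified by ELISA. Activity was fitted bidirectionally against the DMSO negative control as baseline.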

[4] = read-out: Interleukin-8 (IL8), CXCL8 (gene 3576); assay: BSK_hDFCGF_IL8: BioMAP Diversity Plus: hDFCGF Assay for Interleukin-8 (IL8) Biomarker Activity (AID 2283058); conditions: primary human foreskin fibroblasts; actives raise or lower the signal
In short: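 Primary human foreskin fibroblasts (hDFCGF system) dosed with chemical; IL-8 measured by ELISA 24 hours later. Bidirectional curve fitting relative to DMSO baseline; cytotoxicity tracked in parallel cultures by SRB total protein staining.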

[5] = BSK_hDFCGF_Proliferation: Cell Proliferation Assessment in the BioMAP Diversity Plus: hDFCGF Assay (AID 2283059); conditions: primary human foreskin fibroblasts;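 also: curves fitted for both rise and fall of signal versus DMSO baseline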
In short: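 Steps: dose primary human dermal fibroblasts (foreskin); […] fix in 10% TCA; stain with 0.1% SRB; read 560 nm; fit gain or loss of signal against DMSO.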

[6] = read-out: Macrophage colony-stimulating factor (MCSF), CSF1 (gene 1435); assay: BSK_hDFCGF_MCSF: BioMAP Diversity Plus: hDFCGF Assay for Macrophage colony-stimulating factor (MCSF) Biomarker Activity (AID 2283060); conditions: primary human foreskin fibroblasts; actives raise or lower the signal
In short: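 Human foreskin fibroblast primary cultures; M-CSF measured by ELISA 24 hours after chemical dosing. Bidirectional fitting relative to DMSO, with overt cytotoxicity tracked by parallel SRB total-protein staining (0.1% SRB, 10% TCA fixation, 560 nm).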

[7] = BSK_hDFCGF_SRB: Viability Assessment in the BioMAP Diversity Plus: hDFCGF Assay (AID 2283061); conditions: primary human foreskin fibroblasts;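 also: cells exposed to compound for 24 h before the read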
In short: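 Human foreskin fibroblasts in 96-well plates were treated 24 h. Total protein was measured by 0.1% SRB staining after 10% TCA fixation, read at 560 nm. Data were fitted bidirectionally against DMSO.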

[8] = read-out: TIMP metallopeptidase inhibitor 1 (TIMP1), TIMP1 (gene 7076); assay: BSK_hDFCGF_TIMP1: BioMAP Diversity Plus: hDFCGF Assay for TIMP metallopeptidase inhibitor 1 (TIMP1) Biomarker Activity (AID 2283062); conditions: primary human foreskin fibroblasts; actives raise or lower the signal
In short: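 Human foreskin fibroblast primary cultures dosed for 24 h; secreted/surface TIMP-1 quantified by ELISA. Bidirectional curve fitting against DMSO baseline; cytotoxicity tracked in parallel cultures by SRB total-protein staining.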

[9] = read-out: Monokine induced gamma interferon (MIG), CXCL9 (gene 4283); assay: BSK_hDFCGF_MIG: BioMAP Diversity Plus: hDFCGF Assay for Monokine induced gamma interferon (MIG) Biomarker Activity (AID 2283063); conditions: primary human foreskin fibroblasts; actives raise or lower the signal
In short: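 MIG/CXCL9 measured by ELISA 24 h after dosing primary human skin fibroblasts. Activity fitted in both directions against DMSO controls. Cytotoxicity was checked in parallel cultures by SRB staining read at 560 nm.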

[10] = read-out: Matrix Metallopeptidase 1 (MMP1), MMP1 (gene 4312); assay: BSK_hDFCGF_MMP1: BioMAP Diversity Plus: hDFCGF Assay for Matrix Metallopeptidase 1 (MMP1) Biomarker Activity (AID 2283064); conditions: primary human foreskin fibroblasts; actives raise or lower the signal
In short: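 hDFCGF primary fibroblasts (human foreskin); chemical added; 24 h; MMP1 by ELISA; bidirectional fit vs DMSO.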

Measured: AC50

CC12CC1(C)C(=O)N(c1cc(Cl)cc(Cl)c1)C2=O (configuration not stated)
inactive: all assays above

Cc1ccccc1N
inactive: all assays above

CCCCCCCCC(=O)NCc1ccc(O)c(OC)c1
active: [2] 25.6 µM
inactive: all other assays above

Nc1ncc([N+](=O)[O-])s1
inactive: all assays above

ClC(Cl)=C(Cl)C(Cl)=C(Cl)Cl
inactive: [3] | [4] | [6] | [9]
active: [1] 20 µM | [2] 20 µM | [5] 29.4 µM | [8] 20 µM | [10] 32 µM

O=c1[nH]c(=O)[nH]c(=O)[nH]1
inactive: all assays above

ClC1(Cl)C2(Cl)C3(Cl)C4(Cl)C(Cl)(Cl)C5(Cl)C3(Cl)C1(Cl)C5(Cl)C24Cl (configuration not stated)
active: [5] 0.572 µM
not listed: [7]
inactive: all other assays above

CCCCCCCCc1ccc(O)cc1
inactive: [3]
active: [1] 33.9 µM | [2] 20.1 µM | [4] 36 µM | [5] 7.67 µM | [6] 32.9 µM | [7] 26.4 µM | [8] 33.3 µM | [9] 34.8 µM | [10] 31.9 µM

COC[C@H](C)N(C(=O)CCl)c1c(C)csc1C
inactive: all assays above

CC(C)CCCCCCOC(=O)c1ccccc1C(=O)OCCCCCCC(C)C
inactive: all assays above

O=C1C2(Cl)C3(Cl)C4(Cl)C(Cl)(Cl)C5(Cl)C3(Cl)C1(Cl)C5(Cl)C24Cl (configuration not stated)
active: [1] 29 µM | [2] 3.46 µM | [3] 2.09 µM | [4] 14.3 µM | [5] 1.42 µM | [6] 21.9 µM | [7] 16.4 µM | [8] 30 µM | [9] 31 µM | [10] 19.3 µM

CC(=O)[O][Hg][c]1ccccc1
active: [1] 0.836 µM | [2] 0.279 µM | [4] 0.148 µM | [5] 0.148 µM | [6] 0.447 µM | [8] 0.148 µM | [9] 0.208 µM | [10] 0.148 µM
inactive: [3]

COc1cc(-c2ccc(N)c(OC)c2)ccc1N
inactive: [1] | [2] | [3] | [4] | [6] | [8] | [9] | [10]
active: [5] 13.2 µM and 4.28 µM | [6] 9.49 µM | [10] 20 µM

O=Cc1cccc(Oc2ccccc2)c1
inactive: all assays above

COC(=O)c1sccc1S(=O)(=O)NC(=O)Nc1nc(C)nc(OC)n1
inactive: all assays above

CN(C)N=O
not listed: [7]
inactive: all other assays above
